# Experimental data reported in PubChem BioAssay (NCI).
# Compounds without any hit were thinned out: in the full panel of roughly 83,000, 20% have a hit.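 Assay: single dose, 48 h. Readout: percent growth (0 = no net growth; negative = cell death). Active: <10.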 Unmarked numbers belong to inactive results. Activity calls are given as the source filed them.
# Assays:
# Assay in all cases: NCI-60 one-dose screen, 48 h (100 = growth as untreated, 0 = no growth, -100 = all killed)
# Settings in all cases: 10 µM unless noted
# [1] = system: HCT-15 colon
# [2] = system: HT29 colon
# [3] = system: SNB-75 CNS
# [4] = system: SNB-19 CNS
# [5] = system: U251 CNS
# [6] = system: PC-3 prostate
# [7] = system: SK-MEL-5 melanoma
# [8] = system: UACC-62 melanoma
# [9] = system: LOX IMVI melanoma
# [10] = system: SK-MEL-28 melanoma
# [11] = system: SN12C renal
# [12] = system: UO-31 renal
# [13] = system: TK-10 renal
# [14] = system: ACHN renal
# [15] = system: A498 renal
# [16] = system: CCRF-CEM leukemia
# [17] = system: MOLT-4 leukemia
# [18] = system: SK-MEL-2 melanoma
# [19] = system: EKVX NSCLC
# [20] = system: CAKI-1 renal
SMILES,growth [1],growth [2],growth [3],growth [4] [%],growth [5],growth [6] [%],growth [7] [%],growth [8] [%],growth [9] [%],growth [10] [%],growth [11] [%],growth [12],growth [13] [%],growth [14],growth [15],growth [16],growth [17],growth [18] [%],growth [19] [%],growth [20]
COC(=O)C(N)CSC(c1ccccc1)(c1ccccc1)c1ccccc1 (stereo not drawn),28%,1.58% (active),31.4%,63.7,23.3%,25.1,23.9,54.3,35.2,49.5,39.9,52.6%,49.5,57%,34.1%,13.7%,8.4% (active),–,–,–
Brc1ccc2[nH]cc(-c3nc(-c4c[nH]c5ncccc45)cs3)c2c1,-32.3% (active),9.69% (active),37.3%,68.8,27.7%,38.1,54.7,41.9,–,71.6,49.8,19.2%,30.1,15.9%,43.6%,29.7%,18.4%,36.3,43.9,7.49% (active)
O=C1/C(=C\c2ccc(Br)o2)SC(=S)N1CCc1ccc(O)cc1,72.1%,114%,65.6%,88.1,96.5%,77.2,99.2,64,–,55.3,86.9,-48.4% (active),92.8,49.8%,108%,21.8%,64.3%,103,81.4,27.8%
Clc1ccccc1-c1nc(Nc2nc3ccccc3s2)nc(C(Cl)(Cl)Cl)n1,19.2%,13.1%,58.2%,43.5,20.5%,40.8,90.7,48.1,–,51.3,82.6,14.3%,84.1,6.55% (active),58.3%,92.5%,86.3%,85.9,54,20.9%
N=c1c(S(=O)(=O)c2ccccc2)cc2c(=O)n3ccccc3nc2n1C1CCCC1,86.2%,117%,61.1%,90.3,85.9%,85,84.2,80.2,–,102,87.2,50.9%,82.5,86%,-1.39% (active),93.6%,82%,104,78.1,64.6%
Cc1ccc2c(c1)c1nc3cc(C)c(C)cc3nc1n2CCN(C)C,3.18% (active),19%,23.9%,17.1,23.7%,25,15.4,12.3,–,17.2,13.5,-10.4% (active),27.7,-0.699% (active),35.7%,26.4%,–,35.8,19.7,2.44% (active)
O=C1/C(=C\c2ccco2)SC(=S)N1CCc1ccc(O)cc1,92.7%,114%,78.5%,95.6,96.7%,97.5,97.4,85.3,–,98.3,91.6,54%,130,96%,97.1%,44.8%,–,104,91.1,83.4%
Cc1ccc(Cc2cnc(NC(=O)/C=C/c3cccc(C)c3)s2)cc1,7.04% (active),0.0384% (active),-23.6% (active),13.4,9.32% (active),30.3,12.6,16.3,–,50.3,31.4,33.7%,28.3,12.1%,-5.43% (active),9.04% (active),16.7%,51.6,29.4,12.5%
